High-throughput results deposited in PubChem by National Center for Advancing Translational Sciences (NCATS).
gsp ag: agonists of gsp mutant (McCune-Albright syndrome). gsp mutant cells, cAMP HTRF, 30 min. Potency, µM (titrated, usually from 76.9 µM), actives largely listed as activators. 340,000 tested, 0.13% active; active = well fitted activation curve with a large enough effect; inconclusive = small, poorly fitted or top-dose-only effect, or another doubt; inactive = no such curve, though single readings can be large or run the other way; cell line not stated here;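 also: phosphodiesterase inhibitor Ro 20-1724 added with compounds to block cAMP breakdown; nearly all actives have a fitted effect of over 60% in size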
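Cells stably selected in G418 were plated at 2000/well, grown 16-24 hr, then given compounds in DMSO with the PDE inhibitor […] (300 uM solution added) for 30 min at 37C; cAMP was read by HTRF.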
gsp antagonist: gsp mutant antagonism; gsp-mutant cells, cAMP HTRF, 30 min; Potency, µM (top dose mostly 76.9 µM), most hits filed as inhibitors; 340,000 tested, 0.4% active; AID 624288; calls by dose curve; cell line not stated here;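 also: intracellular cAMP measured with PDE inhibitor Ro 20-1724 present during compound exposure; nearly all actives have a fitted effect of over 65% in size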
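HTRF cAMP read-out (cAMP-d2 plus anti-cAMP antibody-K in lysis buffer, 30 min RT). Before lysis, cells are exposed to compounds with […] for 30 min at 37C in DPBS containing Ca/Mg, BSA and Tween 20.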
RXFP1 antagonist: antagonists of human relaxin receptor RXFP1 | Q9HBX9 | HEK293-RXFP1, relaxin-stimulated cAMP HTRF, 30 min; stronger effect = lower value | activity change, negative = inhibition, % at 57.5 µM | 350,000 tested, 0.59% active;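 active = activity change of -60% or lower, but not beyond a set lower limit; inconclusive = change between -60% and -40%, or beyond the set limit; inactive = change above -40%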
Target sequence (Q9HBX9 whole entry, looked up): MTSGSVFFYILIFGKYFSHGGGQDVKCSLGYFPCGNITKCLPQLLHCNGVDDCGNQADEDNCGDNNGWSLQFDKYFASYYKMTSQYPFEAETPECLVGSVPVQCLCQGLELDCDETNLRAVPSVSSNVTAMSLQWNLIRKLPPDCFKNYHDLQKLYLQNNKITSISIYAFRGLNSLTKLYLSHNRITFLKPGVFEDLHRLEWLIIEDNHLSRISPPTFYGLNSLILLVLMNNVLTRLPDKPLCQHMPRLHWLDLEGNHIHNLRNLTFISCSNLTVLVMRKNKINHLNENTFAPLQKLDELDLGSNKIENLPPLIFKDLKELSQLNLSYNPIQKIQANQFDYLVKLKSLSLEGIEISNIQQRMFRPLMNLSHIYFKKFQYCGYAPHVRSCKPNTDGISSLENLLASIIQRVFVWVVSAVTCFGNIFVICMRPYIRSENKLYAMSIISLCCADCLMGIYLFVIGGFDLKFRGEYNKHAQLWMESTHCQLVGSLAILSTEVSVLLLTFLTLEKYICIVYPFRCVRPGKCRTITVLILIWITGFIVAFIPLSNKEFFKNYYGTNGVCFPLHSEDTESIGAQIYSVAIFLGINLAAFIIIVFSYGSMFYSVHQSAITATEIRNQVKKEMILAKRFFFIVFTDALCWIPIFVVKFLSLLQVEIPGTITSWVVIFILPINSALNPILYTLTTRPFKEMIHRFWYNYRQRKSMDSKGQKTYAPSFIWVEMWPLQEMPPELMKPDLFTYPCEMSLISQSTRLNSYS
pAkt inh: Akt phosphorylation inhibition; 360,000 tested, 0.32% active; Neuro2A IGF-stimulated pAkt S473 HTRF, 20 min; stronger effect = lower value; AID 651550; activity change, % for hits at 50 µM; in the data active = activity change below about -80%; inconclusive = mostly about -51% to -80%
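Neuro2A cells in DMEM with 0.5% FBS, overnight at 37 deg C, given compound at single 50 µM final, then IGF (6 nM final) for 20 min at 37 deg C. Lysed; phospho-Akt Ser473 by HTRF after 24 h, 665/615 ratio.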
RXFP1 agonist: RXFP1 (human) receptor agonism. Q9HBX9. HEK293T-RXFP1 cAMP TR-FRET, 30 min; response scale: percent of porcine relaxin response, buffer zero. Potency, µM (titrated, usually from 57.5 µM), actives largely listed as activators. 370,000 tested, 0.3% active; active = well fitted activation curve with a large enough effect; inconclusive = small, poorly fitted or top-dose-only effect; also: nearly all actives have a fitted effect of over 60% in size
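Agonist response is measured as cAMP accumulation in an RXFP1-transfected HEK293T line under PDE4 inhibition. Values are scaled between buffer-only and 29 nM porcine relaxin, and EC50s come from standard Hill equation fits.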
Hits are given with their value; – = inactive; ? = inconclusive; · = no result shown; [ ] = another dose, or the depositor's remark. Sampled rows, rich in hits. Any-hit rate of the full collection: about 1.2%.

SMILES	gsp ag	gsp antagonist	RXFP1 antagonist	pAkt inh	RXFP1 agonist
COc1ccc(NC(=O)Nc2nnc(-c3ccncc3)s2)cc1	–	35µM	–	–	–
Cc1cccc2cc(C#N)c(SCC(=O)NCc3cccs3)nc12	?	–	–	–	13µM
CC(=O)c1cccc(NC(=O)c2nc3ccccc3n(C)c2=O)c1	·	·	–	·	16µM
CCC(C(=O)OCCN1CCOC(c2ccccc2)C1C)c1ccccc1 (centres undefined)	·	·	–	·	·
CNC(=S)N(Cc1ccco1)Cc1cc2cc(OC)c(OC)cc2[nH]c1=O	–[15.4 µM]	6.3µM	–	–	–
CN(C)c1ccc(CN2CCc3nc(N4CCN(c5ccccn5)CC4)ncc3C2)cc1	·	·	-63	·	–
Cc1cccc(-n2c(SCC(N)=O)nc3c(c2=O)C2(CCCC2)Cc2ccccc2-3)c1	10µM	–	·	–	–
COC(=O)c1c(NC(NC(=O)C(C)(C)C)C(Cl)(Cl)Cl)sc2c1CCC2 (centres undefined)	?	?	-81	–	–
O=[N+]([O-])c1ccc(C(c2sc3nc(-c4ccco4)nn3c2O)N2CCN(c3cccc(Cl)c3)CC2)cc1 (centres undefined)	·	·	–	·	–
CCNC(=O)c1ccccc1NC(=O)c1cccc(S(=O)(=O)N2CCC(C)CC2)c1	–	–	–	-101%	–
Cc1ccccc1CNC(=O)Nc1cccs1	–	–	–	–	–
O=S(=O)(c1ccc(=S)[nH]c1)N1CCCCC1	–	–	–	–	–
Cc1cc(Br)cc2c1N(Cc1ccccc1OC(C)C)C(=O)C2=O	·	·	–	·	–
O=C(Nc1ccc(N2CCCC2)cc1)c1ccccc1F	–	–	–	-85.3%	–
CC(=O)c1ccc(NC(=O)Nc2ccc3c(c2)N(C)C(=O)CS3)cc1	?	35.5µM	-69.8	–	–
CN(C)c1nc(N(C)C)nc(N(C#N)CCOc2ccccc2)n1	–	–	–	-111%	–
CCOc1ccccc1NC(=O)COC(=O)C(CC)c1ccccc1 (centres undefined)	–	10µM	–	–	–
CCOC(=O)C1=C(C)NC2=C(C(=O)C(C(=O)OCC)C(c3ccc(OC)cc3)C2)C1c1ccccn1 (centres undefined)	–	–[15.4 µM]	–	-108.1%	–
O=C(CSc1nc2ccc([N+](=O)[O-])cc2[nH]1)NC1CCCCC1	–	28µM	–	–	–
O=C(Nc1ccc(Cl)c(S(=O)(=O)N2CCOCC2)c1)c1ccc(OCC2CCCO2)cc1 (centres undefined)	–	32µM	–	–	–
CCOc1ccc(CC(=O)NC2CC(=O)N(c3ccc4c(c3)OCCO4)C2)cc1 (centres undefined)	·	·	–	·	–
Cc1cccc(-c2noc(CN(C(=O)COc3ccc(C(C)C)cc3)C(C)C)n2)c1	·	·	·	·	–
CC(CCc1ccc2c(c1)OCO2)NN (centres undefined)	·	·	–	·	·
COc1ccc(NC(=O)c2nc[nH]c2C(=O)N[C@@H](C)C(=O)OC(C)(C)C)cc1	13µM	–	·	–	–
C/C(=N\Nc1cc(C)nc(-c2ccccc2O)n1)c1ccccc1O	–	45µM	–	–	–
SMILES	gsp ag	gsp antagonist	RXFP1 antagonist	pAkt inh	RXFP1 agonist
Cc1ccc(C)c(N2CCN(S(=O)(=O)c3ccc(-c4cnc(C5CC5)o4)cc3)CC2)c1	·	·	·	·	–
COc1cc(CN2CCc3nc(N4CCN(c5ccccn5)CC4)ncc3C2)cc(OC)c1OC	·	·	-79	·	–
CCS(=O)(=O)c1nc(S(=O)(=O)c2ccc(Cl)cc2)c(N2CCCC2)s1	12.6µM	–	–	·	?
O=C(NCc1cccs1)Nc1cccs1	–	–	–	-114%	–
CN=c1scc(-c2cccs2)n1/N=C/c1ccccc1O	–	–	?	–	–
CC(=O)c1cc(-c2ccc(F)cc2)n(CCC(=O)Nc2nc3c(C)cccc3s2)c1C	·	·	–	·	–
COc1ccc(NC(=S)NCc2ccccc2)c(OC)c1	–	–	-73	–	–
CCN(CC)c1ccc(NC(=O)c2cccn2-c2nnc(N3CCCCC3)s2)c(C)c1	·	·	-60	·	–
CC(C)(C)c1ccc(C(=O)Nc2ccc3nc(SCC(=O)N4CCCC4)sc3c2)cc1	·	·	-101	·	–
CN(C)S(=O)(=O)c1ccc2c(c1)C(=O)c1cc(S(=O)(=O)N(C)C)ccc1CC2	·	·	·	·	–
O=C(O)CCCCn1c(SCc2cc(=O)n3cc(Cl)ccc3n2)nc2ccsc2c1=O	?	–	–	–	?
S=C(NCCCN1CCOCC1)N1CCN(c2nc(-c3ccc(Cl)cc3)cs2)CC1	?	–	?	–	–
Cc1ccc(C)c(NS(=O)(=O)c2ccc3c4c(cccc24)C(=O)N3)c1	·	·	-78.7	·	–
CC(=O)NCCNc1nc2c(-c3cccc(C)c3)nnn2c2ccccc12	–	–	–	–	–
CCOC(=O)CSc1nnc(-c2cccs2)n1-c1ccccc1	–	–	–	–	–
Cc1nc2c(C(=O)NC(C)c3ccccc3)cnn2c(C)c1Cc1ccccc1 (centres undefined)	·	·	-85.4	·	–
CC(=O)O[C@H]1CC[C@@]2(C)C(=CC[C@@H]3[C@@H]2CC[C@]2(C)C(C(C)=O)=CC[C@@H]32)C1	·	·	–	·	·
CCCN(CCC)C(=O)Cn1c(=O)n(-c2ccc(CC)cc2)c(=O)c2ccc(C(=O)NCCc3ccccc3)cc21	·	·	·	·	25µM
CC/C=C(\C(=O)N[C@H]1C(=O)N2C(C(=O)OCOC(=O)C(C)(C)C)=C(COC(N)=O)CS[C@H]12)c1csc(N)n1	·	·	–	·	·
Cc1nnc(NC(=O)C2CCN(S(=O)(=O)c3cc([N+](=O)[O-])ccc3Cl)CC2)o1	–	35µM	–	–	–
O=C(NCCCCc1ccccc1)c1nn(-c2ccccc2)nc1CO	·	·	-69	·	–
COc1cc(C(=O)NC(=S)Nc2ccc(Cc3ccncc3)cc2)cc(OC)c1OC	–	32µM	–	–	–
COc1ccc(Cn2c(C(=O)O)c(CNCCc3cccs3)c3ccc(C)cc32)cc1	·	·	–	·	–
Cc1ccc(SCc2nc(-c3ccc(C(=O)NCC(C)c4ccccc4)cc3)oc2C)cc1 (centres undefined)	·	·	·	·	–
Cc1cc(-c2ccc(S(=O)(=O)NCc3ccc(F)cc3)cc2)on1	–	0.79µM	–	–	–
SMILES	gsp ag	gsp antagonist	RXFP1 antagonist	pAkt inh	RXFP1 agonist
N#Cc1c(N)[nH]c(=S)c(C#N)c1-c1ccccc1	20µM	–	–	–	–
CC(CNC(=O)C1CCN(Cc2cc3ccccc3n2Cc2ccccc2)CC1)c1ccccc1 (centres undefined)	·	·	–	·	–
O=C(CSc1nc2ccc(Cl)cc2[nH]1)NC1CCCC1	?	–	–	–	–
O=C1Cc2c(-c3ccccc3)cc(-c3cccc(Cl)c3)nc2-c2ccccc2N1	–	–	–	–	·
COc1ccccc1NC(=O)CSc1nc2c(oc3ccccc32)c(=O)n1-c1ccc(C)cc1	·	·	·	·	–
Cc1cccc(Cn2cc(C(=O)c3ccccc3)c(=O)c3cc4c(cc32)OCO4)c1	·	·	–	·	–
CCOC(=O)Nc1ccc2c(c1)N(C(=O)CCN1CCN(CCO)CC1)c1ccccc1S2	–	–	–	-124%	·
N#Cc1c(NC(=S)NC(=O)Cc2cccs2)sc2c1CCCCC2	–	32µM	–	–	–
Cc1ccc2oc(=O)c(S(=O)(=O)c3ccc(C(C)(C)C)cc3)cc2c1	·	·	·	·	–
Cc1ccc2c(Br)cc(Br)c(O)c2n1	·	·	–	·	·
CC1(C)CC(=O)C2=C(C1)N1C(=C(C#N)C2c2ccccc2Cl)N=C(N)c2ccccc21 (centres undefined)	–	–	–	–	–
